Assay in all cases: DAPPL (digital affinity profiling via proximity ligation, sequencing); 10 mM Tris-HCl pH 7.5, 50 mM NaCl, 1 mM DTT, 4% glycerol, room temperature, 30 min; GST-TFs on glutathione beads, 16-mer random dsDNA library, 0.1% formaldehyde crosslink after washing; high values mean tight binding
One assay addresses T1, FEV (Homo sapiens, UniProt Q99581 1-238).
T1 sequence: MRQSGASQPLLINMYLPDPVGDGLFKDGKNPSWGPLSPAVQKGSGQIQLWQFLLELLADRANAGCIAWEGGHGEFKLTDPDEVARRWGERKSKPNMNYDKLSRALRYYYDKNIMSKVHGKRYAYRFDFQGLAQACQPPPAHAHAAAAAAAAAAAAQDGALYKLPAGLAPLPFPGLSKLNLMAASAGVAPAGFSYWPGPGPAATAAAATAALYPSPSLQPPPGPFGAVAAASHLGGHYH
The settings on record: protein: recombinant; tags: N-terminal GST; dsDNA, one strand shown. The essentials:
(§1)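 In yeast, human transcription factors were expressed with a GST fusion, then pulled down on glutathione beads and given DNA barcodes. Pooled with a tag-only sample, they were exposed to 200 nmole of a 16-mer random double-stranded DNA library (Tris/NaCl/DTT/glycerol buffer, room temperature, 30 min), washed, crosslinked with 0.1% formaldehyde, proximity-ligated using BsaI/T4 ligase for 1 h at 37 °C, PCR-amplified and read on an Illumina NextSeq500. Each hexamer's frequency of reads for a factor, divided by the matching frequency for the tag-only sample, gives the binding signal.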

In a further assay the target is ETV5 (Homo sapiens, UniProt P41161 1-510). The settings on record: protein: recombinant; tags: N-terminal GST; dsDNA, one strand shown. The method in brief: as §1
For a further assay, the target named is HSF1 (Homo sapiens, UniProt Q00613 1-529). Particulars: protein: recombinant; tags: N-terminal GST; chain copies: 3; dsDNA, one strand shown. The method in brief:
as §1

A further assay has as its target T2, SPIC (Homo sapiens, UniProt Q8N5J4 1-248).
T2 sequence: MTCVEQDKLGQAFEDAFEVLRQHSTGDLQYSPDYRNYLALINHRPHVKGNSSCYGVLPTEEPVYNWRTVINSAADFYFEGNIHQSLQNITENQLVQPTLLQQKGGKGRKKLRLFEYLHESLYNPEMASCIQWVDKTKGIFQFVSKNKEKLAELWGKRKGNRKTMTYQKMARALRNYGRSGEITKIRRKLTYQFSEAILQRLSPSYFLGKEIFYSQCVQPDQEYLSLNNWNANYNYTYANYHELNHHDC
The settings on record: protein: recombinant; tags: N-terminal GST; dsDNA, one strand shown. The essentials:
as §1

A further assay deals with ELF4 (Homo sapiens, UniProt Q99607 1-663). The settings on record: protein: recombinant; tags: N-terminal GST; dsDNA, one strand shown. The essentials:
as §1

Another assay addresses T3, ELK4 (Homo sapiens, UniProt P28324-2 1-405).
T3 sequence: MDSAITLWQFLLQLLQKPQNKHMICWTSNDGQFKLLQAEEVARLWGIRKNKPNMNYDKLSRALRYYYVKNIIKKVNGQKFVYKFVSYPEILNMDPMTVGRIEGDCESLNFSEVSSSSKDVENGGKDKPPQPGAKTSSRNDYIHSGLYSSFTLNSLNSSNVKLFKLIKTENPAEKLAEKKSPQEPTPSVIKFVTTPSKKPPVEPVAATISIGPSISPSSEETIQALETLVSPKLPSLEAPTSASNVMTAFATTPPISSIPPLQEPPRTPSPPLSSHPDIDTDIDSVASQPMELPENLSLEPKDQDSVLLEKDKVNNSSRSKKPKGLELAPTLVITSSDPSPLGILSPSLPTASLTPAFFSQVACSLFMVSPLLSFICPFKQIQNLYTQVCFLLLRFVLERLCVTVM
The settings on record: protein: recombinant; tags: N-terminal GST; dsDNA, one strand shown. The essentials: as §1

Another assay addresses T4, ETV2 (Homo sapiens, UniProt O00321 1-342).
T4 sequence: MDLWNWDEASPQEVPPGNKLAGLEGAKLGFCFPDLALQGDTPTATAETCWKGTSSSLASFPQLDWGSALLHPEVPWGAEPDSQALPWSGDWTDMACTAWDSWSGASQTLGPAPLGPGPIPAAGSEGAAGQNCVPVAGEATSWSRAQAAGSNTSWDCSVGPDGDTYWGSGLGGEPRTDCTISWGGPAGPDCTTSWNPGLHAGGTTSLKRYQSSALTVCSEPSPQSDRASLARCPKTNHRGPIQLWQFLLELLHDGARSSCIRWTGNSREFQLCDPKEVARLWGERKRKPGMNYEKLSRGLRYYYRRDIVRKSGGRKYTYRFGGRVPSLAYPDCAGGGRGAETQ
Particulars: protein: recombinant; tags: N-terminal GST; dsDNA, one strand shown. The essentials: as §1

For another assay, the target named is T5, ELF3 (Homo sapiens, UniProt P78545 1-371).
T5 sequence: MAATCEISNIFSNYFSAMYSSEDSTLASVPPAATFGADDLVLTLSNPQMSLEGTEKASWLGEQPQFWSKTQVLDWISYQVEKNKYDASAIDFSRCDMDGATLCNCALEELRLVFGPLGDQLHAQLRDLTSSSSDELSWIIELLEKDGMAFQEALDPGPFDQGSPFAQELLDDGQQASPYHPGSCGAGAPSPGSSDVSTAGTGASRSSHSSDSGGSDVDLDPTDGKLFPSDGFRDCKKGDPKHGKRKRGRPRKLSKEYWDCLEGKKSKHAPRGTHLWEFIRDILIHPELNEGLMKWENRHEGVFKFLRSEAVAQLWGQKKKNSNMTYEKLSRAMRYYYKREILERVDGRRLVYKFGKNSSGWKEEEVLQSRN
Particulars: protein: recombinant; tags: N-terminal GST; dsDNA, one strand shown. The method in brief:
as §1

The next assay has as its target CRX (Homo sapiens, UniProt O43186 1-299). Particulars: protein: recombinant; tags: N-terminal GST; dsDNA, one strand shown. The essentials:
as §1

The next assay has as its target ETV1 (Homo sapiens, UniProt P50549 1-477). Particulars: protein: recombinant; tags: N-terminal GST; dsDNA, one strand shown. The method in brief: as §1
For the next assay, the target named is T6, ERF (Homo sapiens, UniProt P50548 1-548).
T6 sequence: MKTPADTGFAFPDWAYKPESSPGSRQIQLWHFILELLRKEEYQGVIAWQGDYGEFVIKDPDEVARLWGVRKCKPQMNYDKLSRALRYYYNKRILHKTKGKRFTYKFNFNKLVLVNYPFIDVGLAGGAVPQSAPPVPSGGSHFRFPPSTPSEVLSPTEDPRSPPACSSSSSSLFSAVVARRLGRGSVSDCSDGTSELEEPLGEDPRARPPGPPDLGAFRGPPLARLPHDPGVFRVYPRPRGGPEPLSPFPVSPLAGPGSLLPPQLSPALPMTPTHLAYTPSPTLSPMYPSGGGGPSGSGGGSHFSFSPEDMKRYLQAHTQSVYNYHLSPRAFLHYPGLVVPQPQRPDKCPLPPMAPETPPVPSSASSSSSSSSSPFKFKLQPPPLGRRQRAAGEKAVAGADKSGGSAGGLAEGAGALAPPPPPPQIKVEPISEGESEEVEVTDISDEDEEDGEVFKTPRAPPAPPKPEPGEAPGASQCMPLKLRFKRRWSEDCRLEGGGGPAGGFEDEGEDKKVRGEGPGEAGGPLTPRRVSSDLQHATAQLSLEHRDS
Particulars: protein: recombinant; tags: N-terminal GST; dsDNA, one strand shown. The essentials:
as §1

In a further assay the target is T7, ETV3L (Homo sapiens, UniProt Q6ZN32 1-361).
T7 sequence: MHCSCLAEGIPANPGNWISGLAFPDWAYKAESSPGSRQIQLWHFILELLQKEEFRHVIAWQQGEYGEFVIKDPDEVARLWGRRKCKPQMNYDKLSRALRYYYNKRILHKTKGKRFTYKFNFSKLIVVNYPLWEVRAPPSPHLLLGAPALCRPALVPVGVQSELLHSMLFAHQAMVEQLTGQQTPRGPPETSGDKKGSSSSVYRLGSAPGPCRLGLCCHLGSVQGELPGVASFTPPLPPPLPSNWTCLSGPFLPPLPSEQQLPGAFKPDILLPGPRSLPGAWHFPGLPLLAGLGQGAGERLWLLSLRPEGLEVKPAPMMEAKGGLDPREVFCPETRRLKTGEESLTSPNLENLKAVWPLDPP
The settings on record: protein: recombinant; tags: N-terminal GST; dsDNA, one strand shown. The method in brief:
as §1

The next assay concerns the target T8, ETS2 (Homo sapiens, UniProt P15036 1-469).
T8 sequence: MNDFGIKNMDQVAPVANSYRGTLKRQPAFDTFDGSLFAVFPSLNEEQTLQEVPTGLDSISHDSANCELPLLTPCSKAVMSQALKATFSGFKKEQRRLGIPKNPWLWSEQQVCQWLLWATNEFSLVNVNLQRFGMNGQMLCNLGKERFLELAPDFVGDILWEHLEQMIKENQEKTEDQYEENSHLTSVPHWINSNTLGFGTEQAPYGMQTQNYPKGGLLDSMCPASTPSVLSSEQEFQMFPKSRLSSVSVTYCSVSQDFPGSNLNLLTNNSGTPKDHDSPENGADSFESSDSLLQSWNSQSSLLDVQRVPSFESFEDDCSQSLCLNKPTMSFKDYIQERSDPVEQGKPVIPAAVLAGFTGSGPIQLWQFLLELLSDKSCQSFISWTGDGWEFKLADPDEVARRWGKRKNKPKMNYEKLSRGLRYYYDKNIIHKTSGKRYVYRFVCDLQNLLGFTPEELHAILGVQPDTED
The settings on record: protein: recombinant; tags: N-terminal GST; dsDNA, one strand shown. The method in brief:
as §1

For a further assay, the target named is T9, SPDEF (Homo sapiens, UniProt O95238 1-335).
T9 sequence: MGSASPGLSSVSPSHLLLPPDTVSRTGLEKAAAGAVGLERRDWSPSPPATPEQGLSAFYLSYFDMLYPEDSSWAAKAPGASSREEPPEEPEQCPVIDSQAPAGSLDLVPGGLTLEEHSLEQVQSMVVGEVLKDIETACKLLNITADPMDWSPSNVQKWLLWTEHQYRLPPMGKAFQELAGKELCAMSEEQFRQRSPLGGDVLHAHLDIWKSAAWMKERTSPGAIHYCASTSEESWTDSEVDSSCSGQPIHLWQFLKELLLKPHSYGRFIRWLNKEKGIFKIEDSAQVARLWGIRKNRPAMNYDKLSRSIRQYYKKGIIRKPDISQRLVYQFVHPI
Particulars: protein: recombinant; tags: N-terminal GST; dsDNA, one strand shown. The method in brief:
as §1

Another assay has as its target T10, ETV7 (Homo sapiens, UniProt Q9Y603 1-341).
T10 sequence: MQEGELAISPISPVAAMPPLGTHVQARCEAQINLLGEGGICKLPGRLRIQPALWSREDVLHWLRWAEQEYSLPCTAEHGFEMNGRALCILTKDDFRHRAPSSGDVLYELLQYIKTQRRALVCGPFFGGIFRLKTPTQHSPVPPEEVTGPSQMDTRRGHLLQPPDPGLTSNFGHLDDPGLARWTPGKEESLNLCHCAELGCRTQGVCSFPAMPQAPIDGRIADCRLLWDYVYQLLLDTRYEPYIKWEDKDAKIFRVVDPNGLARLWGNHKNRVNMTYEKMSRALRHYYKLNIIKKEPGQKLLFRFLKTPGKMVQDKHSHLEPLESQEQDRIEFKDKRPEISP
The settings on record: protein: recombinant; tags: N-terminal GST; dsDNA, one strand shown. The essentials:
as §1

The target in a further assay is T11, ELF5 (Homo sapiens, UniProt Q9UKW6-2 1-255).
T11 sequence: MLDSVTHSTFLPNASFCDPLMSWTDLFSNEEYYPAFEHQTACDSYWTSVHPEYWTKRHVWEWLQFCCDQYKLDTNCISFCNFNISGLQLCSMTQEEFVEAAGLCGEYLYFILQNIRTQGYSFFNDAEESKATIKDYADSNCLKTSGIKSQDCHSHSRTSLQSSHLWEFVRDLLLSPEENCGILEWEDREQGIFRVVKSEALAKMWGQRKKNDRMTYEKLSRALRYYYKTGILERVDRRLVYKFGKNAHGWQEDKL
Particulars: protein: recombinant; tags: N-terminal GST; dsDNA, one strand shown. The essentials:
as §1

Another assay deals with T12, ETV3 (Homo sapiens, UniProt P41162-2 1-143).
T12 sequence: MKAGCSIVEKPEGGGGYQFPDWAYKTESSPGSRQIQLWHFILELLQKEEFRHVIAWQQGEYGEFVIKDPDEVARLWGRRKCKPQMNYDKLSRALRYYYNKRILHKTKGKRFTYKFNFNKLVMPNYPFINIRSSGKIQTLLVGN
Particulars: protein: recombinant; tags: N-terminal GST; dsDNA, one strand shown. The essentials:
as §1

Another assay has as its target ETV6 (Homo sapiens, UniProt P41212 1-452). The settings on record: protein: recombinant; tags: N-terminal GST; dsDNA, one strand shown. The method in brief: as §1

The record followed here is PMC7862700, “An all-to-all approach to the identification of sequence-specific readers for epigenetic DNA modifications on cytosine”.

Chain of ETV6 (P41212 whole entry): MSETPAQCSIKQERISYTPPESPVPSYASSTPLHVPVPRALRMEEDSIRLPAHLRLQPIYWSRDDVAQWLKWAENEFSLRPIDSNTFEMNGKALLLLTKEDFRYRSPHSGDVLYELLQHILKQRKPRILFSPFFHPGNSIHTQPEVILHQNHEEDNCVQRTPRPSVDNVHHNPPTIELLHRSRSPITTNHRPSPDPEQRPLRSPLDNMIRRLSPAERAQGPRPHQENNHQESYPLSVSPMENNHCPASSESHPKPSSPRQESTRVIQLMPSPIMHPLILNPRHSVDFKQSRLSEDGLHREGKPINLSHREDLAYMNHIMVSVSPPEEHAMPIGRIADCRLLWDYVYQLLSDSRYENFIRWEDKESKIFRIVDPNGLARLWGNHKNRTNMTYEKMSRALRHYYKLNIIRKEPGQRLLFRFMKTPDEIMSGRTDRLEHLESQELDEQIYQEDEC
Chain of HSF1 (Q00613 whole entry): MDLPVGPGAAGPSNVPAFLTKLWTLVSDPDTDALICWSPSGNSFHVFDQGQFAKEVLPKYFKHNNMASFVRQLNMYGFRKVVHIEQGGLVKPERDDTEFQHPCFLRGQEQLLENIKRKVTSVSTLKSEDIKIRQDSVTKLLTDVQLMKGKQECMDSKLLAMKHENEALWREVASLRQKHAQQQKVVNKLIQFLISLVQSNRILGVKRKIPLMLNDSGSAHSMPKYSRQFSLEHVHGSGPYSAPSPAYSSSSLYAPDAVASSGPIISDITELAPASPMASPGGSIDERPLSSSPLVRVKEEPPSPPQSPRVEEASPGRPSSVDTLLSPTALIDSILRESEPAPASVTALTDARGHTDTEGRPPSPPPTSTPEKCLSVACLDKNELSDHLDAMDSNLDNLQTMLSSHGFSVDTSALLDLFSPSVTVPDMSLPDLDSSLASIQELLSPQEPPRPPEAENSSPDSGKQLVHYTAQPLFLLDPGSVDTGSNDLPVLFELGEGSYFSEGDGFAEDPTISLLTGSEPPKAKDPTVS
Chain of ELF4 (Q99607 whole entry): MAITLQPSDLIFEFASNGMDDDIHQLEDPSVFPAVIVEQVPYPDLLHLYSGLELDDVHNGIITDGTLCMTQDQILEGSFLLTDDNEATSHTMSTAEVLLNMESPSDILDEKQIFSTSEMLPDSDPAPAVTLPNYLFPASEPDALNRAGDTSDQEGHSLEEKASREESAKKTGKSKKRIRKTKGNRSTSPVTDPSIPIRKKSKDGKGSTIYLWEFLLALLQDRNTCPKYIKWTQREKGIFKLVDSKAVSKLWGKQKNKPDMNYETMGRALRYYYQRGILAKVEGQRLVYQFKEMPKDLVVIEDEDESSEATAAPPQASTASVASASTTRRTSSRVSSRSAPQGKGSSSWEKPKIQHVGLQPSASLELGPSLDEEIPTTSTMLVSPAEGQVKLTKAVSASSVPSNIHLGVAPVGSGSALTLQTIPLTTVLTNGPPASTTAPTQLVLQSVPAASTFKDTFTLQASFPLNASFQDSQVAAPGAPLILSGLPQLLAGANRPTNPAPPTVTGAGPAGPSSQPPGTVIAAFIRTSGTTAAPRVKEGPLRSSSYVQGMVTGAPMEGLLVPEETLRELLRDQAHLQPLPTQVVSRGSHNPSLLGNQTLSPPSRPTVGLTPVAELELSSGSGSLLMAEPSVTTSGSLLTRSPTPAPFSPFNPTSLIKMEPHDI
Chain of CRX (O43186 whole entry): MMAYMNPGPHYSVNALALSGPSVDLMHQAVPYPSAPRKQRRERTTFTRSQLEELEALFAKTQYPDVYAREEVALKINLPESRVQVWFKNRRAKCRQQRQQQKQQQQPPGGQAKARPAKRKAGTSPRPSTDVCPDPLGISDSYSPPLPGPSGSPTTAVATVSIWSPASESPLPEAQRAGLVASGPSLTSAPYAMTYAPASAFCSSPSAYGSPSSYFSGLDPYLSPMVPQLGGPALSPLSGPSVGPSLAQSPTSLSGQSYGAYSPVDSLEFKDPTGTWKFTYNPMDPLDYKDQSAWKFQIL
Chain of ETV1 (P50549 whole entry): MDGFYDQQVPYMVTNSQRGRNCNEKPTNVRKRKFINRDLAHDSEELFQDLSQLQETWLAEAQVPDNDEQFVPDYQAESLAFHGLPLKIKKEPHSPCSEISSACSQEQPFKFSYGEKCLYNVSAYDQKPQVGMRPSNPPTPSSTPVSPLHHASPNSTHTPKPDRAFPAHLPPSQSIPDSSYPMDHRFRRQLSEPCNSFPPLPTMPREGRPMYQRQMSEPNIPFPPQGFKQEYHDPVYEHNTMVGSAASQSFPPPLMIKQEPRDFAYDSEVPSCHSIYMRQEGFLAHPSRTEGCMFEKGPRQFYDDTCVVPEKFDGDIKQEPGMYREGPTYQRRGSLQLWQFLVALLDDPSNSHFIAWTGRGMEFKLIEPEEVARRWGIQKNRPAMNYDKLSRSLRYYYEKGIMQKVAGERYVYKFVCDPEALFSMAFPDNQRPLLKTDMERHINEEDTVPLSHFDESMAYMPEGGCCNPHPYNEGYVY
Chain of ETV5 (P41161 whole entry): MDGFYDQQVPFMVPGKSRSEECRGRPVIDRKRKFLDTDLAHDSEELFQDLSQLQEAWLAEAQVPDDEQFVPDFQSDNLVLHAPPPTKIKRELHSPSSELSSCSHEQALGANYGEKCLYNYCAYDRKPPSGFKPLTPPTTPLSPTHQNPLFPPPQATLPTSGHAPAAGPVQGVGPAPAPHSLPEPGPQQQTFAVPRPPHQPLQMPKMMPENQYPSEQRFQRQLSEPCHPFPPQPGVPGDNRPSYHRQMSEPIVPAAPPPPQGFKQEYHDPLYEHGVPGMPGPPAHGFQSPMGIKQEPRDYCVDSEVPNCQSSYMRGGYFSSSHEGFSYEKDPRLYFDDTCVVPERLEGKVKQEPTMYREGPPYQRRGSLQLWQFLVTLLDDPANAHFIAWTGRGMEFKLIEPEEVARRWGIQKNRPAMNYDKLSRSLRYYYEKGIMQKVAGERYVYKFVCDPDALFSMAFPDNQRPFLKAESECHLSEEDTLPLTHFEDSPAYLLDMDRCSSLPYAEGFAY

AGATTC: the binding signal with FEV is 1.13 fold enrichment (6-mer frequency, TF over GST control); in the assay with ETV5, 1.07 fold enrichment (6-mer frequency, TF over GST control); with HSF1, 2 fold enrichment (6-mer frequency, TF over GST control); with SPIC it was 1.24 fold enrichment (6-mer frequency, TF over GST control); with ELF4, 1.16 fold enrichment (6-mer frequency, TF over GST control); with ELK4, 1.18 fold enrichment (6-mer frequency, TF over GST control). For the same sequence, the binding signal is 1.32 fold enrichment (6-mer frequency, TF over GST control) with ETV2; 1.11 fold enrichment (6-mer frequency, TF over GST control) with ELF3; 1.41 fold enrichment (6-mer frequency, TF over GST control) in the assay with CRX; 1.22 fold enrichment (6-mer frequency, TF over GST control) with ETV1; 1.05 fold enrichment (6-mer frequency, TF over GST control) in the assay with ERF; 1.23 fold enrichment (6-mer frequency, TF over GST control) in the assay with ETV3L. For the same sequence, the binding signal in the assay with ETS2 was 1.08 fold enrichment (6-mer frequency, TF over GST control); with SPDEF it was 1.17 fold enrichment (6-mer frequency, TF over GST control); in the assay with ETV7 it was 1.18 fold enrichment (6-mer frequency, TF over GST control); with ELF5, 1.09 fold enrichment (6-mer frequency, TF over GST control); with ETV3, 1.15 fold enrichment (6-mer frequency, TF over GST control); with ETV6 it was 1.22 fold enrichment (6-mer frequency, TF over GST control).
